The source made the active and inactive calls.

Data on 15 molecules can be found in PubChem BioAssay.

One assay addresses Albumin (Bos taurus) (UniProt P02769). Put plainly: bovine serum albumin binders on microarray, profiling panel, artefact control for SMM control protein annotation, biochemical, small-molecule microarray, Alexa647 label, 635/667 nm fluorescence (AID 1118).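 Further: score merges 667 nm emission intensity and signal-to-noise per printed compound spot.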 The settings on record: BSA-A647 binding, fluorescence 635 nm, higher = more signal.
Assay [1] in a line: small-molecule microarray binders of probe aXIP, primary screen, biochemical, NeuroSMM set, 635/667 nm fluorescence (AID 1119).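 Further: probe is the protein aXip251-270 applied at 1 µg/mL to compound-printed slides; binding of probe to printed compounds measured as 667 nm fluorescence plus signal to noise.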 Conditions: higher = more signal, called active from +8 up or from −8 down.
The nature of assay [2]: small-molecule binders of probe aNOTCH3, primary screen, biochemical, small-molecule microarray, 635/667 nm fluorescence (AID 1120).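 Further: probe is a biotin-tagged antibody raised against NOTCH3 rather than NOTCH3 protein; score merges spot fluorescence near 667 nm with spot signal to noise.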 Conditions: higher = more signal.
Assay [3] is described as follows: small-molecule binders of probe aNOTCH2, primary screen, biochemical, small-molecule microarray, 635/667 nm fluorescence (AID 1121).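 Further: score merges feature fluorescence read at 667 nm with its signal to noise.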 Conditions: higher = more signal.
The target in assay [4] is Carbonic anhydrase 2 (Homo sapiens) (UniProt P00918). Put plainly: CAII small-molecule binders, profiling panel, biochemical, small-molecule microarray, Alexa647-labelled CAII (AID 1122). The settings on record: CAII-A647 binding fluorescence, higher = more signal.
Assay [5] in a line: COS7 lysate on small-molecule microarray, probe aHis, 635 nm (AID 1123).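 Further: z-score combines 667nm fluorescence intensity with signal-to-noise per printed compound spot.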 The settings on record: COS7 cell lysate, fluorescence, higher = more signal.
A short description of assay [6]: compound binding in COS7 lysate, probe aLAP1, primary screen, cell lysate, small-molecule microarray (AID 1124).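 Further: lysate comes from COS7 cells expressing LAP1 and is applied at 0.3 µg/mL; score merges spot fluorescence near 667 nm with signal-to-noise over triplicate slides.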 The settings on record: probe aLAP1, fluorescence, higher = more signal.
In another assay the test system is Sam68 (KHDRBS1). Put plainly: Sam68 small-molecule binders, primary screen, biochemical, small-molecule microarray, 635 nm fluorescence (AID 1125).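 Further: score merges 667 nm channel intensity with signal to noise over triplicate slides.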 The settings on record: small-molecule microarray binding, higher = more signal.
The subject of assay [7] is Chordin-like protein 2 (CHRDL2). Put plainly: CHRDL2 small-molecule binders, primary screen, biochemical, small-molecule microarray, 635 nm fluorescence (AID 1126).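 Further: printed compound slides probed with Chrdl2 protein at 4 µg/mL for 1 h at 4 C; score merges 667 nm emission intensity with signal to noise over three replicate slides.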 Conditions: small-molecule microarray binding, fluorescence 635 nm; higher = more signal.
Assay [8] deals with Concanavalin-A (Canavalia ensiformis) (UniProt P02866). Put plainly: ConA small-molecule binders, primary screen, artefact control for SMM control protein annotation, biochemical, small-molecule microarray, Alexa647 label, 635 nm (AID 1127).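 Further: z combines 667 nm emission intensity with signal-to-noise across three replicate slides.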 The settings on record: ConA-A647 binding fluorescence, higher = more signal.
Sequence of Concanavalin-A (Canavalia ensiformis) (P02866 whole entry, looked up): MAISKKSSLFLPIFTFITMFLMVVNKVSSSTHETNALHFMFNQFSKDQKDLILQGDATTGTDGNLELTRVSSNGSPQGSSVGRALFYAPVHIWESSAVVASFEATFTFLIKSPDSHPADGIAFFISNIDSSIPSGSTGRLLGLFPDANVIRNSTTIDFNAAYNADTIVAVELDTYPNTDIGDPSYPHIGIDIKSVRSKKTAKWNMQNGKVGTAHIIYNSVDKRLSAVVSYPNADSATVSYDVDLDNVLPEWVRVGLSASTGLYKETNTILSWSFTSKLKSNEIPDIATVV

Sequence of Albumin (Bos taurus) (P02769 whole entry, looked up): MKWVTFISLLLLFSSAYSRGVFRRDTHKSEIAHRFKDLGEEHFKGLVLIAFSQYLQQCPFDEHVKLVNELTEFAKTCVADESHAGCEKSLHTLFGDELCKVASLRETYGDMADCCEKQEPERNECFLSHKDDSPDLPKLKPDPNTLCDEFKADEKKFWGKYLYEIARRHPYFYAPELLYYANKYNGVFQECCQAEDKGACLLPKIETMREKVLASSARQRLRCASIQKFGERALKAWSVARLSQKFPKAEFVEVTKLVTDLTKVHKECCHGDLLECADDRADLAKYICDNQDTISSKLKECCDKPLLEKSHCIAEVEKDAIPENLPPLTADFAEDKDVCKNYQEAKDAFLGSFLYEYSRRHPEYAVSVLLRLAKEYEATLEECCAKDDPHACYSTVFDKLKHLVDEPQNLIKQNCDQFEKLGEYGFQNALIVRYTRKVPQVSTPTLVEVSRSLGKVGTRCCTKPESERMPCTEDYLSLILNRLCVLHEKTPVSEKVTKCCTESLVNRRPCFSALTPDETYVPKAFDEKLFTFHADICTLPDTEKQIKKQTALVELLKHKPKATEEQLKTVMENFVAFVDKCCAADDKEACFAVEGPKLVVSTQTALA

Regarding `C=CCNC(=O)[C@H]1[C@@H]2C(=O)O[C@@H](c3ccccc3)[C@@H](c3ccccc3)N2[C@@H](c2ccc(OCCO)cc2)[C@]12C(=O)N(C(=O)OCCOC)c1ccc(C#CCNC(N)=O)cc12`, the composite z-score in the assay with Albumin (Bos taurus) is 0.452; in assay [2], 0.0927; in assay [3], -0.0132; in [4] it was 0.396; in assay [5] it was 1.73; in [6], 0.812. The composite z-score in the assay with Sam68 (KHDRBS1) came out at 1.22; in [7], 0.742; in assay [8], 1.11. The composite Z-score in assay [1] was -0.0518 (inactive).
On to `COC(=O)[C@]1(Cc2ccccc2N=[N+]=[N-])N=C(c2ccc(OCCCO)cc2)O[C@@H]1c1ccccc1CN=[N+]=[N-]`, for which the composite z-score with Albumin (Bos taurus) was -0.836; in assay [2], 0.169; in [3] it was -0.0439; in [4], 0.483; in assay [5], 1.36; in [6] it was -0.0388. Moreover, the composite z-score in the assay with Sam68 (KHDRBS1) amounted to 1.27; in assay [7], 0.232; in assay [8], 0.844. The composite Z-score in [1] was 0.636 (inactive).
In the case of `CC[C@@H]1C=C(C(=O)O)[C@H](c2cccc(Cl)c2)N1S(=O)(=O)c1ccc(C)cc1`, the composite z-score in the assay with Albumin (Bos taurus) was 0.951; in assay [2] it was -0.0581; in assay [3], 0.0274; in [4], 0.824; in assay [5] it was 2.46; in assay [6], 0.501. Besides, the composite z-score in the assay on Sam68 (KHDRBS1) was 1.09; in assay [7] it was -0.682; in [8], 0.471. The composite Z-score in [1] is -0.147 (inactive).
Regarding `COCCOC(=O)N1C(=O)[C@@]2(c3cc(C#CCNC(N)=O)ccc31)[C@H](C(=O)N1CCN(c3ncccn3)CC1)[C@H]1C(=O)O[C@H](c3ccccc3)[C@H](c3ccccc3)N1[C@@H]2c1ccc(O)cc1`, the composite z-score was 0.526 with Albumin (Bos taurus); -0.457 in [2]; -0.292 in [3]; 0.371 in assay [4]; -0.864 in assay [5]; 0.555 in [6]. The values for the composite z-score (with Sam68 (KHDRBS1); in assay [7]; in assay [8]) were -0.396, -0.956 and -0.785, respectively. In addition, the composite Z-score in assay [1] was -0.453 (inactive).
As to `O=C1N(Cc2ccccc2)c2ccccc2C[C@@]12N=C(c1ccc(OCCCO)cc1)O[C@H]2c1ccccc1`, the composite z-score with Albumin (Bos taurus) was 0.542; in [2], -0.0328; in assay [3], -0.0664; in [4], 0.183; in assay [5] it was 2.47; in [6], -0.0401. For the same molecule, the values for the composite z-score (with Sam68 (KHDRBS1); in [7]; in [8]) were 1.29, 0.0949 and 1.06, respectively. Also, the composite Z-score in assay [1] was -0.329 (inactive).
On to `CC(=O)NCCCC[C@@H]1NC(=O)[C@H]2C[C@@H](C(=O)NCCCCCN)[C@@H](c3ccc(O)cc3)N2C1=O`, for which the composite z-score with Albumin (Bos taurus) was 0.675; in [2], -0.0677; in assay [3] it was -0.0706; in assay [4], 0.413; in assay [5], 1.1; in assay [6] it was -0.15. Also, the composite z-score was 1.21 in the assay with Sam68 (KHDRBS1), 0.851 in assay [7] and 0.966 in assay [8]. Further, the composite Z-score in [1] was 0.0898 (inactive).
In the case of `C=C[C@@H](CO)NS(=O)(=O)c1ccc(Br)cc1`, the composite z-score was 0.225 with Albumin (Bos taurus); -0.331 in assay [2]; -0.17 in [3]; -0.359 in [4]; -0.412 in assay [5]; -0.32 in [6]. Moreover, the composite z-score was -2.22 in the assay on Sam68 (KHDRBS1), 0.222 in assay [7] and -1.76 in assay [8]. Further, in assay [1], the composite Z-score was -0.67 (inactive).
For `CCOC(=O)C[C@H]1[C@H](OC(=O)c2ccccc2-c2ccccc2)[C@@H](NC(=O)CC(C)C)c2cc(OCCCO)ccc2N1C(=O)c1ccccc1`, the composite z-score was 0.079 with Albumin (Bos taurus); -0.0406 in assay [2]; -0.0698 in assay [3]; 0.742 in assay [4]; 0.429 in [5]; -0.161 in [6]. In addition, the composite z-score amounted to 0.207 in the assay on Sam68 (KHDRBS1), 0.389 in assay [7] and 0.125 in [8]. Besides, the composite Z-score in assay [1] is 0.305 (inactive).
With `O=C1N(Cc2ccccc2)Cc2ccccc2C[C@@]12COC(c1ccc(OCCCO)cc1)=N2`, the composite z-score in the assay with Albumin (Bos taurus) was -0.0983; in [2], 0.133; in assay [3], 0.12; in [4] it was 0.461; in [5], 2.08; in [6], 0.4. For the same molecule, the composite z-score came to 1.22 in the assay with Sam68 (KHDRBS1), 0.303 in [7] and 0.864 in assay [8]. The composite Z-score in assay [1] is 0.852 (inactive).
`Cc1ccc(S[C@]2(C(=O)NCCN3CCOCC3)CC(=O)N(C(C)C)[C@@H]2c2ccc(CO)cc2I)cc1`: the composite z-score with Albumin (Bos taurus) was -0.233; in [2] it was -0.0111; in assay [3] it was -0.0391; in [4], 0.288; in assay [5] it was 1.19; in assay [6], 0.933. In addition, the results for the composite z-score (in the assay with Sam68 (KHDRBS1); in assay [7]; in assay [8]) were 0.949, -0.975 and -0.452, respectively. In assay [1], the composite Z-score was 0.289 (inactive).
With `COc1ccc([Si](C)(C)[C@H]2[C@H](CCO)O[C@@]3(C(=O)N(Cc4ccccc4)c4ccc(NC(=O)[C@H](C)O)cc43)[C@@H]2C)cc1`, the composite z-score in the assay with Albumin (Bos taurus) is 0.639; in assay [2] it was 0.372; in [3], -0.0274; in assay [4] it was 0.48; in assay [5], 2.28; in [6], -0.298. The composite z-score with Sam68 (KHDRBS1) worked out at 0.463; in [7], 0.0883; in assay [8], 0.473. Moreover, the composite Z-score in [1] was 0.393 (inactive).
Turning to `CCOC(=O)C[C@H]1[C@H](OC(=O)c2cc3ccccc3oc2=O)[C@@H](NC(=O)Cc2ccc(OC)cc2)c2cc(OCCCO)ccc2N1C(=O)Cc1ccc(OC)cc1`, the composite z-score with Albumin (Bos taurus) is 0.112; in [2], 0.0522; in assay [3], -0.162; in assay [4], 0.709; in assay [5], 0.638; in assay [6], -0.0915. The composite z-score with Sam68 (KHDRBS1) stood at 0.23; in [7], 0.441; in assay [8], 0.817. Further, the composite Z-score in assay [1] was 0.594 (inactive).
Consider `COc1cc2c(cc1O)C(C)N(Cc1sc3ccccc3c1Cl)CC2` (stereo not given), for which the composite z-score with Albumin (Bos taurus) was 1.01; in [2], -0.014; in assay [3] it was -0.0158; in assay [4], 0.937; in assay [5], 0.477; in assay [6], -0.181. For the same molecule, the composite z-score in the assay on Sam68 (KHDRBS1) is -1.44; in [7] it was -1.9; in assay [8], -1.53. The composite Z-score in [1] was -0.768 (inactive).
As to `C=CC[C@@]1(C(=O)NCCCOC)N=C(c2ccc(OCCCO)cc2)O[C@@H]1c1ccccc1CN=[N+]=[N-]`, the composite z-score is 0.829 in the assay with Albumin (Bos taurus); 0.518 in assay [2]; -0.108 in assay [3]; 0.596 in [4]; 2.61 in assay [5]; 0.159 in [6]. The figures for the composite z-score (in the assay on Sam68 (KHDRBS1); in assay [7]; in assay [8]) were 1.29, 0.0984 and 1.08, respectively. Also, in [1], the composite Z-score is 0.202 (inactive).
With `C=C(COC)/C(=C/C[C@@H](OC(C)=O)c1cccc(OCCO)c1)c1cnc2ccccc2c1`, the composite z-score was 0.238 with Albumin (Bos taurus); 0.0916 in [2]; -0.084 in assay [3]; 0.98 in assay [4]; 1.12 in [5]; 0.0842 in assay [6]. The composite z-score is 0.965 with Sam68 (KHDRBS1), 1.42 in assay [7] and 0.877 in assay [8]. Moreover, the composite Z-score in assay [1] was -0.365 (inactive).
